This note sets out measurements from PubChem BioAssay AID1745849 (National Center for Advancing Translational Sciences (NCATS), 2022).

The structures appear in SMILES notation. The campaign covered roughly 2,100 compounds. About 320 (15%) were called active. About 52% were inconclusive and are not listed. Calls follow the shape of the dose curve; as a rule, active = well fitted cell-killing curve with a large enough effect; inconclusive = small, poorly fitted or top-dose-only effect, or effect the other way; inactive = flat fitted curve, though single readings scatter. Some of the results follow. Entries that show only a call come without a potency.
Potency is read from the fitted curve at half-maximal effect.

A short description of this assay: Viability Counterscreen for CMV-Luciferase Assay of Inhibitors of ATXN expression. Also: nearly all actives have a fitted effect of over 55% in size. The following applies: HEK-293 CMV-luciferase cells viability, protease fluorescence, 24 h. An outline of the steps:
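HEK-293 cells stably expressing CMV-luciferase, treated 24 hr at 37 °C with compounds (several concentrations). Viability by Gly-Phe-AFC fluorescence (25 uM final, 30 min); reporter by SteadyGlo luminescence after 5 min.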
A general note: Counterscreens check selectivity or assay interference.
Turning to `CC(C)(C)c1ccc(CC(=O)N2CCC2(C)C(=O)Nc2cnc3ccccc3c2)cc1` (configuration not stated), the Potency entry was “inactive”.

On to `Nc1ccn([C@@H]2O[C@H](CO)[C@@H](O)[C@@H]2O)c(=O)n1`, for which the Potency entry is “inactive”.

On to `COc1ccc(-c2cc(C3CCN(c4ccc(C(C)=O)cc4[N+](=O)[O-])CC3)[nH]n2)cc1`, for which the Potency is 14.1 µM (active).

Take `CC(C)=CCc1c(O)cc2oc3c(CC=C(C)C)c(O)c(O)c(CC=C(C)C)c3c(=O)c2c1O`: the Potency entry is “inactive”.

Turning to `OCC1(CCOc2ccccc2)CCN(CC2=Cc3cc(Cl)ccc3OC2)CC1`, the Potency entry was “inactive”.

In the case of `O=C1N(c2ccccc2)C[C@@H]2C[C@@H](c3cc4ccccc4o3)N3CCC[C@@]123`, the Potency is 0.355 µM (active).

Turning to `COC(=O)C1=C(C)N(Cc2ccccc2)C(=NCCc2cccnc2)N[C@H]1c1ccc(Br)cc1`, the Potency was 20 µM (active).

For the compound `O=C(CN1C(=O)c2ccccc2S1(=O)=O)N1CCc2ccccc21`, the Potency entry is “inactive”.

With `OC(c1ccc(Cl)cc1)c1ncc(-c2cccc(C(F)(F)F)c2)[nH]1` (configuration not stated), the Potency entry was “inactive”.

Regarding `Cc1ccc2nc(-c3ccccc3)nn2c1`, the Potency result was “inactive”.

Take `COc1ccc(/C=N/Nc2cc(N3CCCC3)nc(N3CCCC3)n2)cc1`: the Potency is 2.82 µM (active).

Consider `O=[N+]([O-])c1ccc(/C=N/N=C/c2ccc([N+](=O)[O-])o2)o1`, for which the Potency is 4.47 µM (active).

On to `CC(C)(C)n1nnnc1C(c1cccs1)N(Cc1ccc(Cl)cc1)CC1CCCO1` (configuration not stated), for which the Potency entry is “inactive”.

Turning to `O=C(NC(c1ccccc1)c1ccc2ccccc2n1)C1CCN(CCOc2ccc(Cl)cc2Cl)CC1` (configuration not stated), the Potency is 17.8 µM (active).

For `CCCOCc1ccc(O)c2ncccc12`, the Potency entry is “inactive”.

Take `COc1ccc(Cl)cc1S(=O)(=O)N1CCN(C(=O)c2n[nH]c(=O)c3ccccc23)CC1`: the Potency entry is “inactive”.

Regarding `N#Cc1nc(COc2ccc(-c3ccccc3)cc2)oc1NCc1cccnc1`, the Potency entry is “inactive”.

For the compound `CN(c1ccc(OCC(=O)N2CCN(c3ccc(F)cc3)CC2)cc1)S(=O)(=O)c1cccs1`, the Potency entry is “inactive”.

Take `Nc1ccc(Oc2ccccc2-c2ccccc2)cc1`: the Potency result was “inactive”.

Regarding `CC(Oc1ccc(F)cc1)C(=O)Nc1nc(-c2ccccn2)cs1` (configuration not stated), the Potency was 7.94 µM (active).

Regarding `CCOC(=O)C(C(C)=O)c1c(Br)c(O)c(O)c2c(C(=O)c3ccc(C)cc3)coc12` (configuration not stated), the Potency was 10 µM (active).

As for `Cc1nn(-c2ccccc2)c2nc(-c3cccs3)cc(C(=O)NN)c12`, the Potency result is “inactive”.

`CCSc1nc2ccccc2n1C(=O)/C=C\c1ccc(OC)c(OC)c1`: the Potency was 4.47 µM (active).

For `O=C(Nc1cccnc1)C1Cc2c(-c3ccc4c(c3)OCO4)ccnc2O1` (configuration not stated), the Potency entry is “inactive”.

As to `OC(c1cc(-c2cccc(Cl)c2)nc2ccccc12)C1CCCCN1` (configuration not stated), the Potency was 17.8 µM (active).

For `Cc1ccc(C)c(S(=O)(=O)N2CCN(c3ncnc4sccc34)CC2)c1`, the Potency result is “inactive”.

With `CCN(CC)S(=O)(=O)c1ccc(N/N=C/c2cc(OC)ccc2O)nc1`, the Potency entry is “inactive”.

On to `COc1ccc2c(c1)[nH]c1c(=O)n(/N=C/C3C(C)C=C(C)CC3C)c(=O)[nH]c12` (configuration not stated), for which the Potency is 20 µM (active).

For `Cc1cccc(N=C2NN=C(c3c(C)[nH]c4ccccc34)CS2)c1`, the Potency is 25.1 µM (active).

As to `COCc1ccc(CN2CCC(C(=O)Nc3cccc(-c4cccc(Cl)c4)c3)CC2)o1`, the Potency is 17.8 µM (active).

For the compound `C/C(=N\N=C(N)N)c1ccc(Cl)cc1Cl`, the Potency entry was “inactive”.

Regarding `C[C@@H]1CC=C[C@@H]2[C@H]1C(=O)N(Cc1ccccc1)[C@H]2c1ccccc1Br`, the Potency result was “inactive”.

Consider `[O-][n+]1onc2c1CCc1c-2nn(-c2ccccc2Cl)[n+]1[O-]`, for which the Potency is 25.1 µM (active).

Turning to `O=C(CNC(=O)c1ccco1)N/N=C/c1cc(Br)ccc1O`, the Potency entry was “inactive”.

Consider `O=C(Oc1c(CN2CCOCC2)cc(Cl)c2cccnc12)c1ccccc1`, for which the Potency result is “inactive”.

Consider `CCc1nc2c(OCc3ccc(Cl)cc3Cl)cccn2c1N(C=O)Cc1ccc(OC)cc1`, for which the Potency entry is “inactive”.

With `CCN(CC)CCNC(=O)c1ccc(NC(=O)Cc2cccc3ccccc23)cc1`, the Potency result is “inactive”.

Take `OC1(c2ccc(Br)cc2)CCNCC1`: the Potency entry was “inactive”.

On to `CCN(CCCn1c(=S)[nH]c2ccc(N3CCOCC3)cc2c1=O)c1ccccc1`, for which the Potency result was “inactive”.

Take `COc1cc(C=CC(=O)c2cc(OC)c(OC)c(OC)c2)cc(OC)c1OC`: the Potency was 10 µM (active).

Regarding `O=C(CNC(=O)c1ccccc1O)N/N=C/c1cc(Br)ccc1OC(=O)/C=C/c1ccco1`, the Potency result is “inactive”.

Regarding `OC(c1ccccc1)(c1nc(-c2cc3ccccc3o2)cs1)C(F)(F)F` (configuration not stated), the Potency entry is “inactive”.

`Cc1c(C(=O)NCc2ccc(C(F)(F)F)cc2)sc(=O)n1Cc1cccc(F)c1`: the Potency entry is “inactive”.

Regarding `O=C(Oc1c(CN2CCOCC2)cc(Cl)c2cccnc12)c1cccs1`, the Potency entry is “inactive”.

On to `Cc1nnc(SC(C)C(=O)Nc2ccc(Cl)cn2)n1Cc1ccccc1` (configuration not stated), for which the Potency entry was “inactive”.

In the case of `Oc1ccc(C[C@@H]2CNCCN2CCc2cc(C(F)(F)F)cc(C(F)(F)F)c2)cc1`, the Potency entry was “inactive”.

Turning to `CC(C)(C)NCC(=Cc1ccccc1)C(=O)c1ccccc1`, the Potency was 2.24 µM (active).

On to `Cc1ccc(S(=O)(=O)Nc2cccc3cccnc23)cc1`, for which the Potency entry is “inactive”.

For the compound `CCN1CCN(Cc2ccc(NC(=O)c3ccc(C)c(NC(=O)c4nccnc4N)c3)cc2C(F)(F)F)CC1`, the Potency result is “inactive”.

As for `CC(C)c1cccc(C(C)C)c1Nc1cn[nH]c1`, the Potency result is “inactive”.

Turning to `COc1ccc(CCNC2=C(Cl)C(=O)N(Cc3ccccc3)C2=O)cc1OC`, the Potency entry was “inactive”.

As to `COc1ccccc1-c1ccc2c(c1)C(C)(Cc1cccc(F)c1)C(=O)N2` (configuration not stated), the Potency result was “inactive”.

On to `COc1cccc(C(=O)Oc2c(CN3CCOCC3)cc(Cl)c3cccnc23)c1`, for which the Potency result was “inactive”.

On to `O=C(N/N=C/c1ccccc1O)C1CCCC1`, for which the Potency entry is “inactive”.

As to `O=C(N/N=C\c1c(O)ccc2ccccc12)c1ccc(Cn2cccn2)o1`, the Potency result was “inactive”.

Regarding `CCOC(=O)c1sc2nc(CSc3ccccc3)nc(NCCN(C)C)c2c1C`, the Potency result was “inactive”.

As for `CC1CCC(CN2C(Nc3ccccc3)=NC[C@@H]2Cc2ccccc2)CC1` (some centres not stated), the Potency entry was “inactive”.

As to `O=C(CCc1ccccc1)N/N=C/c1cc(Br)ccc1O`, the Potency result was “inactive”.

`O=C(CSc1nc2ncc(Cl)cc2[nH]1)Nc1cccc(F)c1`: the Potency entry is “inactive”.

Regarding `OC(CNCCc1ccccc1)COc1ccc(OCC(O)CNCCc2ccccc2)cc1` (configuration not stated), the Potency is 28.2 µM (active).

On to `CN1OC[C@@H]2CN[C@H](c3ccc(-c4cc5ccccc5o4)cc3)C[C@@H]21`, for which the Potency result was “inactive”.

On to `CC1(C)Cc2c(c(N3CCOCC3)nc3sc4c(NN)ncnc4c23)CS1`, for which the Potency result is “inactive”.

`O=C(Nc1nc(-c2ccccn2)cs1)c1ccc(F)c(S(=O)(=O)N2CCOCC2)c1`: the Potency is 5.01 µM (active).

For `O=C(N/N=C/c1cc([N+](=O)[O-])ccc1O)c1cc(-c2ccccc2)nc2ccccc12`, the Potency is 2.51 µM (active).

Turning to `CCCCOc1ccccc1NC(=O)c1scc2c1OCCO2`, the Potency entry was “inactive”.

As for `COc1cc(Br)cc(/C=N/NC(=O)Cc2ccccc2)c1O`, the Potency result is “inactive”.

Regarding `C[C@@H](CN1C2=NC[C@H](Cc3ccccc3)N2C[C@H]1Cc1ccc(O)cc1)NC(=O)CCC1CCCCC1`, the Potency is 17.8 µM (active).

Consider `CC(C)Nc1nc(-c2ccccn2)nc(-c2ccccc2)c1C#N`, for which the Potency entry was “inactive”.

Turning to `NNC(=O)/C(=N/Nc1ccccc1)S(=O)(=O)c1ccc(Cl)cc1`, the Potency was 10 µM (active).

`CCN(CC)c1nc(-c2ccccn2)nc(-c2ccccc2)c1C#N`: the Potency is 5.62 µM (active).

With `CC(C)C(=O)NC(c1cccc([N+](=O)[O-])c1)c1ccc2cccnc2c1O` (configuration not stated), the Potency was 3.16 µM (active).

With `CC(C)C(=O)NC(c1ccccc1)c1cc([N+](=O)[O-])c2cccnc2c1O` (configuration not stated), the Potency is 20 µM (active).

`CCCCn1c(N)c(S(=O)(=O)c2ccc(C)cc2)c2nc3ccccc3nc21`: the Potency entry was “inactive”.

Consider `C=CCc1cccc(/C=N/NC(=O)CCCNc2ccc(C)cc2)c1O`, for which the Potency was 20 µM (active).

`CC(Sc1ccc(Cl)cc1)C(=O)NNC(=O)c1ccccc1O` (configuration not stated): the Potency entry was “inactive”.

Turning to `CCc1nc2c(OCCOc3ccc(F)cc3)cccn2c1N(C)C(=O)c1ccco1`, the Potency result was “inactive”.

For `COc1ccc(OCc2cccc(C(=O)Nn3cc([N+](=O)[O-])cn3)c2)cc1`, the Potency result was “inactive”.

For `Cc1ccc(C)c(OCCCC(=O)Nc2nccs2)c1`, the Potency entry was “inactive”.

As for `CCC(=O)NC(C)c1cc(Cl)c2cccnc2c1O` (configuration not stated), the Potency result is “inactive”.

Regarding `O=C(CN1c2cccc3cccc(c23)S1(=O)=O)NCc1ccc(Cl)cc1`, the Potency result was “inactive”.

Take `NC(=O)c1cc([N+](=O)[O-])ccc1NCc1ccc(N)cc1`: the Potency was 22.4 µM (active).

Take `COc1ccc(Br)cc1C(=O)Nc1ccccc1N1CCN(C(=O)c2ccccc2)CC1`: the Potency entry was “inactive”.

With `Cc1c(OCC(=O)NC2CC(C)(C)NC(C)(C)C2)ccc2c1oc(=O)c1ccccc12`, the Potency result is “inactive”.

Take `O=[N+]([O-])c1ccc(O)c(/C=N\N=C2c3ccccc3-c3ccccc32)c1`: the Potency was 10 µM (active).

As to `CCC(C)n1cnc2c(c1=O)c1nc3ccccc3nc1n2-c1ccc2c(c1)OCCO2` (configuration not stated), the Potency entry was “inactive”.

In the case of `CCCOc1ccccc1C1NC(=O)NC(C)=C1C(=O)OCc1ccccc1` (configuration not stated), the Potency entry is “inactive”.

Turning to `Cc1nc2cc(NC(=O)CSc3nc4c(C)cccc4cc3C#N)ccc2s1`, the Potency entry is “inactive”.

On to `CCOC(=O)C1CCN(C(=O)c2c(C)oc3c2C(=O)c2ccccc2C3=O)CC1`, for which the Potency is 15.8 µM (active).

Take `O=C(C1CC(=O)N(c2ccc3c(c2)OCCO3)C1)N1CCN(c2ccccc2)CC1` (configuration not stated): the Potency result is “inactive”.

On to `Cc1[nH]c(=O)c(C(=O)/C=C/c2ccccc2)c2c1CCCC2`, for which the Potency was 11.2 µM (active).

Regarding `CCOC(=O)C1CCN(c2ncnc3c2cnn3-c2ccc(Cl)cc2)CC1`, the Potency entry was “inactive”.

Turning to `OC(c1ccccc1)(c1nc(-c2ccc3ccccc3c2)cs1)C(F)(F)F` (configuration not stated), the Potency entry was “inactive”.

As for `CCN(CC)CCNc1ccnc2cc(Cl)ccc12`, the Potency result is “inactive”.

With `C=CCc1cccc(CNc2nc3ccccc3n2C(C)C)c1O`, the Potency entry is “inactive”.

Regarding `COc1ccc(-c2c[n+]3c4n2CCCCC4=C(c2ccc(Br)cc2)C3)cc1`, the Potency entry was “inactive”.

On to `O=C(CSc1nnc(-c2ccc(Br)cc2)o1)Nc1cccc(C(=O)O)c1`, for which the Potency result was “inactive”.

Consider `CCC1=C(OC(=O)N(CC)CC)N2C(=O)OC(=NCCc3c[nH]c4ccccc34)[C@]2(Cc2ccccc2)[C@H]2C1=CC[C@H]1C(=O)N(c3ccccc3)C(=O)[C@H]12`, for which the Potency entry is “inactive”.

On to `CCN(CC)S(=O)(=O)c1ccc(C)c(NC(=S)N2CCN(c3ccccn3)CC2)c1`, for which the Potency entry is “inactive”.

As to `O=C(c1cc(COc2cccc(C(F)(F)F)c2)on1)N1CCC(c2ccncc2)CC1`, the Potency result is “inactive”.

For `CCNc1ccc(Br)cc(C(=O)/C=C/c2ccccc2Cl)c1=O`, the Potency result was “inactive”.

Turning to `CN(Cc1ccccc1)C1=CC(=[N+]2CCCC2)CC(C)(C)C1`, the Potency result was “inactive”.

In the case of `CCOc1ccc(C(=O)Nc2ccc(Cc3ccncc3)cc2)cc1Br`, the Potency result is “inactive”.

In the case of `COc1cccc(C(=O)Nc2nc(-c3ccc(S(=O)(=O)N4CCOCC4)cc3)cs2)c1`, the Potency result was “inactive”.

In the case of `Cc1cc(SCC(=O)N/N=C/c2ccc(O)cc2O)c(C)cc1Br`, the Potency was 11.2 µM (active).

For `CCCC1CCC(c2ccc(C(=O)NN)cc2)CC1` (configuration not stated), the Potency entry is “inactive”.

As for `O=C(Nc1nc(-c2ccccn2)cs1)c1cc(Cl)ccc1[N+](=O)[O-]`, the Potency is 3.16 µM (active).

For the compound `O=C(O)CSc1cc(NS(=O)(=O)c2cccc([N+](=O)[O-])c2)c2ccccc2c1O`, the Potency result is “inactive”.
